According to PubChem BioAssay (NCI):
About 83,000 compounds went through this panel and 20% of them were active in at least one assay; those are over-represented in the sample as a whole.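 96-well plates, one dose, 48 hours. Percent growth reported; active if below 10.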 A number with no mark means an inactive call. Active and inactive are the calls of the source.

What follows are compounds tested on HCC-2998 colon (assay: NCI-60 one-dose screen, 48 h (100 = growth as untreated, 0 = no growth, -100 = all killed)). Conditions: 10 µM unless noted.
Method: Growth inhibition of the HCC-2998 human tumor cell line is measured as a screen for anti-cancer activity. Cells are grown in 96 well plates and exposed to the test compound for 48 hours. Compounds are tested at a single concentration, which is 10^-5 M for most compounds. The reported endpoint is percent growth (GI% or GIPRCNT), where numbers from 0 - 100% represent growth inhibition, and numbers from -100% - 0 represent cell death. For example, a value of 40 represents 60% growth inhibition. A value of 0 means no net growth occurred over the course of the experiment. A value of -40 indicates 40% of cells at the beginning of the experiment died by the end of the experiment. A value of -100 means all cells are dead at the end of the experiment.
NCI-60 Human Tumor Cell Lines Screen was performed using the standard one-dose NCI protocol, which is described in more detail at https://dtp.cancer.gov/discovery_development/nci-60/default.htm.
Compounds with GIPRCNT values below 10 were considered active. Activity score was based on GIPRCNT using the following formula: […]
Score is 0 for GIPRCNT values of 100 or above, 50 for GIPRCNT values of 0, and 100 for GIPRCNT values of -100.

For `COCc1nc(NS(=O)(=O)c2ccc(N)cc2)nc(C)c1Br`, which growth is on record?
Its growth is 97.1%.

For `COc1ccc(/C=C/c2nc3ccccc3c(=O)n2-c2ccc(C#Cc3ccc(C(C)(C)C)cc3)cc2C)c(OC)c1`, which growth is on record?
The growth was 97.2%.

`COc1ccc2c(c1)N(Cc1ccc(Cl)cc1)CCC2N1CCCC1=O` (stereo not given) was tested. Which growth did it give?
The growth was 49.7%.

Which growth does the source give for `COc1cnc2c(c1)C(=O)c1c-2n(CCCN2CCCC2)c(=O)c2cc(Cl)ccc12` here?
The growth was 62.1%.

Which growth does the source give for `CCN(CC)CCNC(=O)n1cc(-c2ccncc2)c(-c2cc(Cl)cc(OC)c2)n1` here?
The growth was 113%.

For `O=S(=O)(Cc1ccc(Cl)cc1Cl)c1ccc(Cl)cc1`, which growth is on record?
The growth was 31.7%.

Which growth does the source give for `S=C(Nc1ccc(Cl)cc1)Nc1ccc(Cl)cc1` (tested in a mixture with another compound) here?
The growth was 17.8%.

For `CC(C)N(C(=S)SSC(=S)N(C(C)C)C(C)C)C(C)C`, which growth is on record?
Its growth is 113%.

How did the growth turn out when `CCCCCCCCCCCCCC1=NC(C)(C)CN1C(C)C` was run?
Its growth is -90.6% (active).

`c1ccc2c(N=NSc3ncnc4nc[nH]c34)c3ccccc3nc2c1` was tested. Which growth did it give?
The growth was 6.89% (active).

For `Cc1ccccc1C1CC(=O)c2ccccc2C1C` (stereo not given), which growth is on record?
The growth was 104%.

With `COc1ccc(C(=O)N2N=C(c3ccc(F)cc3)CC2c2cn(-c3ccccc3)nc2-c2ccccc2)cc1` (stereo not given) as the compound, how does the growth read?
The growth was 85.7%.

How did the growth turn out when `Nc1nc(N)c2cc(NCc3ccc(Cl)c(Cl)c3)ccc2n1` was run?
The growth was -85.9% (active).

With `CCc1onc(-c2ccc(OC)cc2)c1-c1ccccc1OCCN(CC)CC` as the compound, how does the growth read?
Its growth is 80.8%.

`O=C1Nc2ccccc2/C1=C\c1nc(C2CCN(S(=O)(=O)c3ccc(F)cc3)CC2)n2ccccc12` was tested. Which growth did it give?
The growth was 59.8%.

For `NC(N)=N/N=C/c1ccc(Cl)cc1`, which growth is on record?
Its growth is 86.8%.

For `Cc1cccc(/C=N/n2c(-c3ccc(Cl)cc3)nc3c(Br)cc(Br)cc3c2=O)c1`, which growth is on record?
The growth was 55.6%.

`COc1cc(-c2nc(-c3ccc(-c4nc5ccc(F)cc5[nH]4)cc3)no2)cc(OC)c1OC` was tested. Which growth did it give?
Its growth is 81.5%.

With `COc1ccc(C(=O)O)cc1.[Ag]` as the compound, how does the growth read?
Its growth is 104%.

`CC(=O)N1N=C(C2C(=O)N(C)C(=O)N(C)C2=O)CC1c1ccccc1C(=O)O` (stereo not given) was tested. Which growth did it give?
The growth was 113%.

Which growth does the source give for `Nc1ccc(C2=NNC(=O)Cc3cc4c(cc32)OCCO4)cc1Cl` here?
Its growth is 61.9%.

Which growth does the source give for `COc1ccccc1CNCCCN1C(=O)c2ccc3c4c(ccc(c24)C1=O)C(=O)N(CCCCNCCCN)C3=O` here?
Its growth is -6.41% (active).

How did the growth turn out when `COc1cccc(C2C(C#N)=C(N)Oc3cc4c(cc32)OCO4)c1` (stereo not given) was run?
The growth was 21.8%.

`Cc1c(C(=O)Nc2ccccc2F)sc2c(=O)[nH]cnc12` was tested. Which growth did it give?
Its growth is 93.2%.

How did the growth turn out when `COc1ccc(-c2nc3ccccc3n3cccc23)cc1` was run?
The growth was 110%.

Which growth does the source give for `Nc1cc(C(=O)O)cc(C(=O)O)c1` here?
Its growth is 121%.

`COc1ccc2nc3ccccc3c(NCc3ccc(Cl)cc3)c2c1` was tested. Which growth did it give?
The growth was -87.6% (active).

`Oc1c(C(Nc2ccccc2Br)c2ccccc2)ccc2cccnc12` (stereo not given) was tested. Which growth did it give?
Its growth is 30.1%.

With `O=C(Nc1ccc(Cl)cc1)c1cc(-c2ccc(Cl)cc2)c2sc(=O)[nH]c2n1` as the compound, how does the growth read?
The growth was 19.1%.

How did the growth turn out when `CC1=C(/C=C/C(C)=C/C=C(C(=O)O)\C(C)=C\C(=O)O)C(C)(C)CCC1` was run?
Its growth is 108%.

Which growth does the source give for `CCN1C(=O)/C(=C/N2N=C(c3ccc(Cl)cc3)CC2c2ccc(OC)cc2)SC1=S` (stereo not given) here?
Its growth is 97.7%.

For `COc1cc(C2CC(c3ccc(Cl)cc3)=NN2C(C)=O)ccc1Oc1ccnc2cc(Cl)ccc12` (stereo not given), which growth is on record?
The growth was 59.4%.

How did the growth turn out when `O=C(CSc1nnc(Cc2ccccc2Nc2c(Cl)cccc2Cl)n1-c1ccccc1)N1N=C(c2ccc3ccccc3c2)CC1c1ccc(Cl)cc1` (stereo not given) was run?
Its growth is 93.7%.

With `CC(C)(C)[Si](C)(C)OC1[C@@H](O[Si](C)(C)C(C)(C)C)[C@@H](CNC(=O)NC(=O)NC(=O)CCl)O[C@H]1n1cnc2c(NC(=O)Nc3ccccc3)ncnc21` (stereo not given in full) as the compound, how does the growth read?
Its growth is 75.5%.

How did the growth turn out when `FC(F)(F)c1nn[nH]n1` was run?
The growth was 98.1%.

`O/N=C/c1ccncc1` was tested. Which growth did it give?
The growth was 102%.

For `CCCCCCCCCCCC1=NC(C)(C)CN1CCO`, which growth is on record?
The growth was -17.5% (active).

With `Cc1cc(O)c2cc3c(O)c(O)ccc3cc2c1` as the compound, how does the growth read?
Its growth is 114%.

How did the growth turn out when `COc1cc(NCC(O)CN(CC(C)C)CC(C)C)c2ncccc2c1` (stereo not given) was run?
Its growth is 93.6%.

`O=C(Nc1ccncc1)C(=O)c1cn(S(=O)(=O)c2cccc(Cl)c2F)c2ccccc12` was tested. Which growth did it give?
Its growth is 66.4%.
